# Measurements taken from PubChem BioAssay (NCATS).
# Inconclusive results are not listed. Activity calls are given as the source filed them. The call rests on the fitted dose curve; in most records, active means well fitted curve in the direction sought with a large enough effect; inconclusive means small, poorly fitted or top-dose-only effect, or another doubt; inactive means no such curve, though single readings can be large; an effect the other way counts as inactive or inconclusive.
# Tests used:
# [1] = Quantitative High-Throughput drug screen in 47 multiple myeloma cell lines against the NCATS MIPE library collection: Karpas25_ECACC cell viability assay (AID 1918968; further: nearly all actives have a fitted effect of over 35% in size); details: Karpas25 myeloma viability, CellTiter-Glo ATP, 48 h; series mostly up to 45.8 µM
# Outline: (§1)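 Approved and investigational drugs from MIPE 4.0 were added by pin tool to 500 cells per well. After 48 hours at 37C, ATP-based CellTiter-Glo luminescence indicated remaining viability.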
# [2] = Quantitative High-Throughput drug screen in 47 multiple myeloma cell lines against the NCATS MIPE library collection: KMS27_JCRB cell viability assay (AID 1918970); details: KMS27 myeloma cells, CellTiter-Glo ATP viability, 48 h; series mostly up to 45.8 µM; further: nearly all actives have a fitted effect of over 30% in size
# Outline: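 Viability inhibition screen, 48 h compound exposure, luminescent ATP read-out.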
# [3] = Quantitative High-Throughput drug screen in 47 multiple myeloma cell lines against the NCATS MIPE library collection: KMS12BM_JCRB cell viability assay (AID 1918971); details: KMS12BM myeloma viability, CellTiter-Glo ATP, 48 h; series mostly up to 45.8 µM; further: nearly all actives have a fitted effect of over 35% in size
# Outline: (§2)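 Inhibition of cell viability is measured here. Each line was plated at 500 cells per well, treated with MIPE 4.0 drugs, kept 48 hours at 37C, then assayed for ATP content by CellTiter-Glo luminescence.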
# [4] = Quantitative High-Throughput drug screen in 47 multiple myeloma cell lines against the NCATS MIPE library collection: KMS12PE_JCRB cell viability assay (AID 1918972); details: KMS12PE myeloma viability, CellTiter-Glo ATP, 48 h; series mostly up to 45.8 µM; further: nearly all actives have a fitted effect of over 30% in size
# Outline: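 We plated 500 myeloma cells per well, pinned in MIPE 4.0 compounds, and incubated for 48 hours at 37C. ATP was then quantified with CellTiter-Glo, with DMSO and media-only wells defining 100% and 0%.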
# [5] = Quantitative High-Throughput drug screen in 47 multiple myeloma cell lines against the NCATS MIPE library collection: KMS20_JCRB cell viability assay (AID 1918973); details: CellTiter-Glo ATP, 48 h; series mostly up to 45.8 µM; further: nearly all actives have a fitted effect of over 45% in size
# Outline: as §1
# [6] = Quantitative High-Throughput drug screen in 47 multiple myeloma cell lines against the NCATS MIPE library collection: KMS21BM_JCRB cell viability assay (AID 1918974); details: ATP luminescence, 48 h; viability: at 45.8 µM (top of the series) unless noted
# Outline: as §1
# [7] = Quantitative High-Throughput drug screen in 47 multiple myeloma cell lines against the NCATS MIPE library collection: KMS26_JCRB cell viability assay (AID 1918975); details: KMS26 myeloma cells viability, CellTiter-Glo ATP, 48 h; series mostly up to 45.8 µM; further: nearly all actives have a fitted effect of over 45% in size
# Outline: as §2
# [8] = Quantitative High-Throughput drug screen in 47 multiple myeloma cell lines against the NCATS MIPE library collection: MMM1_PLB cell viability assay (AID 1918976); details: MMM1 myeloma cells viability, CellTiter-Glo, 48 h; series mostly up to 45.8 µM; further: nearly all actives have a fitted effect of over 35% in size
# Outline: (§3)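 Plated at 500 cells per well, myeloma lines received MIPE 4.0 compounds by pin tool. Following 48 h culture at 37 °C, CellTiter-Glo luminescence gave viability relative to DMSO and media-only controls.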
# [9] = Quantitative High-Throughput drug screen in 47 multiple myeloma cell lines against the NCATS MIPE library collection: NCIH929_DSMZ cell viability assay (AID 1918978); details: NCI-H929 myeloma viability, CellTiter-Glo ATP, 48 h; series mostly up to 45.8 µM; further: nearly all actives have a fitted effect of over 35% in size
# Outline: as §3
# [10] = Quantitative High-Throughput drug screen in 47 multiple myeloma cell lines against the NCATS MIPE library collection: MOLP8_DSMZ cell viability assay (AID 1918977); details: MOLP8 myeloma viability, CellTiter-Glo ATP luminescence, 48 h; series mostly up to 45.8 µM; further: nearly all actives have a fitted effect of over 45% in size
# Outline: as §3
# Potency means the concentration at half of the fitted maximal effect.
Compound,Potency [1],Potency [2],Potency [3],Potency [4],Potency [5],Potency [6],Potency [7],Potency [8],Potency [9],Potency [10]
CNCCCC12CCC(c3ccccc31)c1ccccc12,23.5 µM (active),20.9 µM (active),23.5 µM (active),10.5 µM (active),13.2 µM (active),11.8 µM (active),20.9 µM (active),20.9 µM (active),,
COc1nc(C)nc(Cl)c1NC1=NCCN1,9.35 µM (active),inactive,inactive,inactive,9.35 µM (active),,inactive,,10.5 µM (active),
CN1CCN(C2=Nc3cc(Cl)ccc3Nc3ccccc32)CC1,26.4 µM (active),inactive,inactive,,,,inactive,,,
COc1ccc2[nH]cc(CCNC(C)=O)c2c1,inactive,inactive,inactive,inactive,inactive,,9.35 µM (active),,inactive,
Nc1nc2c(ncn2COC(CO)CO)c(=O)[nH]1,2.64 µM (active),10.5 µM (active),18.7 µM (active),14.8 µM (active),1.05 µM (active),,20.9 µM (active),23.5 µM (active),9.35 µM (active),
CC[C@@]1(O)C(=O)OCc2c1cc1n(c2=O)Cc2cc3c(CN(C)C)c(O)ccc3nc2-1,0.662 µM (active),0.0833 µM (active),1.87 µM (active),2.64 µM (active),0.235 µM (active),,20.9 µM (active),18.7 µM (active),0.743 µM (active),
O=C1Cc2cc(CCN3CCN(c4nsc5ccccc45)CC3)c(Cl)cc2N1,18.7 µM (active),8.33 µM (active),20.9 µM (active),,,,,23.5 µM (active),23.5 µM (active),
O=C(Nc1ccc([N+](=O)[O-])cc1Cl)c1cc(Cl)ccc1O,0.332 µM (active),0.935 µM (active),1.48 µM (active),0.469 µM (active),0.59 µM (active),1.05 µM (active),1.87 µM (active),0.743 µM (active),1.05 µM (active),
OCCN(CCO)c1nc(N2CCCCC2)c2nc(N(CCO)CCO)nc(N3CCCCC3)c2n1,26.4 µM (active),20.9 µM (active),26.4 µM (active),23.5 µM (active),,,,23.5 µM (active),,16.6 µM (active)
CC(CCc1ccc(O)cc1)NCCc1ccc(O)c(O)c1 (stereo not drawn),18.7 µM (active),18.7 µM (active),14.8 µM (active),20.9 µM (active),inactive,,,10.5 µM (active),,
CN1CCN(CCCN2c3ccccc3Sc3ccc(Cl)cc32)CC1,5.26 µM (active),16.6 µM (active),16.6 µM (active),8.33 µM (active),8.33 µM (active),6.62 µM (active),26.4 µM (active),26.4 µM (active),29.6 µM (active),
CN(C)CCCN1c2ccccc2CCc2ccc(Cl)cc21,0.743 µM (active),14.8 µM (active),18.7 µM (active),11.8 µM (active),1.87 µM (active),,1.66 µM (active),20.9 µM (active),0.469 µM (active),
CN(C)CCC=C1c2ccccc2C=Cc2ccccc21,1.66 µM (active),inactive,1.48 µM (active),inactive,14.8 µM (active),,6.62 µM (active),4.18 µM (active),inactive,
CCC1(C)CC(=O)NC1=O (stereo not drawn),inactive,inactive,1.18 µM (active),inactive,,,inactive,inactive,inactive,
Cn1c(=O)c2[nH]cnc2n(C)c1=O,inactive,inactive,inactive,inactive,inactive,,inactive,,inactive,
CN(Cc1cnc2nc(N)nc(N)c2n1)c1ccc(C(=O)N[C@@H](CCC(=O)O)C(=O)O)cc1,1.18 µM (active),0.0296 µM (active),6.62 µM (active),,,,,18.7 µM (active),2.35 µM (active),
CS(=O)(=O)CCNCc1ccc(-c2ccc3ncnc(Nc4ccc(OCc5cccc(F)c5)c(Cl)c4)c3c2)o1,0.372 µM (active),10.5 µM (active),20.9 µM (active),4.69 µM (active),1.48 µM (active),11.8 µM (active),16.6 µM (active),18.7 µM (active),0.264 µM (active),
CC(C)C(=O)Nc1ccc([N+](=O)[O-])c(C(F)(F)F)c1,3.32 µM (active),0.935 µM (active),inactive,13.2 µM (active),7.43 µM (active),,8.33 µM (active),,1.87 µM (active),
O=C1c2c(O)ccc(O)c2C(=O)c2c(NCCNCCO)ccc(NCCNCCO)c21,0.296 µM (active),0.59 µM (active),1.05 µM (active),2.96 µM (active),0.132 µM (active),1.48 µM (active),2.35 µM (active),1.48 µM (active),0.526 µM (active),
Cn1cnc2c1c(=O)[nH]c(=O)n2C,9.35 µM (active),9.35 µM (active),18.7 µM (active),5.9 µM (active),5.9 µM (active),9.35 µM (active),20.9 µM (active),10.5 µM (active),16.6 µM (active),

Compound,Potency [1],Potency [2],Potency [3],Potency [4],Potency [5],Potency [6],Potency [7],Potency [8],Potency [9],Potency [10]
NC(=O)NO,0.166 µM (active),0.743 µM (active),1.48 µM (active),0.833 µM (active),0.0935 µM (active),,1.18 µM (active),2.09 µM (active),0.743 µM (active),3.32 µM (active)
NCCc1cnc[nH]1,inactive,inactive,inactive,inactive,,,inactive,0.0132 µM (active),inactive,
C[C@@H]1CC(=O)NN=C1c1ccc(NN=C(C#N)C#N)cc1,18.7 µM (active),inactive,18.7 µM (active),inactive,,,,18.7 µM (active),20.9 µM (active),
CN(C)c1nc(N(C)C)nc(N(C)C)n1,inactive,inactive,inactive,inactive,inactive,,inactive,,inactive,
C[C@](N)(Cc1ccc(O)c(O)c1)C(=O)O,20.9 µM (active),inactive,,inactive,16.6 µM (active),20.9 µM (active),,5.26 µM (active),,
NC(CO)C(=O)NNCc1ccc(O)c(O)c1O (stereo not drawn),inactive,inactive,20.9 µM (active),inactive,,,33.2 µM (active),7.43 µM (active),inactive,
Cc1cn([C@H]2C[C@H](N=[N+]=[N-])[C@@H](CO)O2)c(=O)[nH]c1=O,26.4 µM (active),5.26 µM (active),inactive,,,,,,23.5 µM (active),
CN(C)CCOC(c1ccccc1)c1ccccc1,9.35 µM (active),inactive,inactive,,18.7 µM (active),,inactive,,,
CCCCc1oc2ccccc2c1C(=O)c1cc(I)c(OCCN(CC)CC)c(I)c1,5.9 µM (active),6.62 µM (active),18.7 µM (active),26.4 µM (active),,,20.9 µM (active),18.7 µM (active),23.5 µM (active),23.5 µM (active)
CC#C[C@]1(O)CC[C@H]2[C@@H]3CCC4=CC(=O)CCC4=C3[C@@H](c3ccc(N(C)C)cc3)C[C@@]21C,0.372 µM (active),0.264 µM (active),1.18 µM (active),0.469 µM (active),0.743 µM (active),,4.18 µM (active),4.18 µM (active),0.418 µM (active),
CC1(C)O[C@H]2CC(=O)OC[C@]23[C@H]2CC[C@@]4(C)[C@H](c5ccoc5)OC(=O)[C@H]5O[C@]54[C@]2(C)C(=O)C[C@@H]13,inactive,inactive,inactive,inactive,inactive,inactive,inactive,,inactive,
CC1COc2c(N3CCN(C)CC3)c(F)cc3c(=O)c(C(=O)O)cn1c23 (stereo not drawn),inactive,18.7 µM (active),inactive,,,5.26 µM (active),inactive,11.8 µM (active),inactive,
Cc1ccc(C(=O)Nc2ccc(S(=O)(=O)O)c3cc(S(=O)(=O)O)cc(S(=O)(=O)O)c23)cc1NC(=O)c1cccc(NC(=O)Nc2cccc(C(=O)Nc3cc(C(=O)Nc4ccc(S(=O)(=O)O)c5cc(S(=O)(=O)O)cc(S(=O)(=O)O)c45)ccc3C)c2)c1,inactive,inactive,inactive,inactive,,inactive,,0.0372 µM (active),inactive,inactive
CCOC(=O)Nc1ccc(NCc2ccc(F)cc2)nc1N,inactive,18.7 µM (active),inactive,,,,,,,
Clc1ccc2c(c1)C(N1CCNCC1)=Nc1ccccc1O2,14.8 µM (active),,,inactive,20.9 µM (active),,,16.6 µM (active),20.9 µM (active),inactive
Cc1cc(C(C)(C)C)cc(C)c1CC1=NCCN1,inactive,,,inactive,inactive,,inactive,,inactive,
CN1CCN2c3ccccc3Cc3ccccc3C2C1 (stereo not drawn),23.5 µM (active),,20.9 µM (active),18.7 µM (active),,,26.4 µM (active),20.9 µM (active),,
O=C1N(c2ccccc2)c2ccccc2C1(Cc1ccncc1)Cc1ccncc1,inactive,inactive,,inactive,0.001 µM (active),,37.2 µM (active),,inactive,
COc1cc2nc(N3CCN(C(=O)C4COc5ccccc5O4)CC3)nc(N)c2cc1OC (stereo not drawn),20.9 µM (active),,6.62 µM (active),5.9 µM (active),,,,20.9 µM (active),23.5 µM (active),
Cn1ccc2cc3c(cc21)CCN3C(=O)Nc1cccnc1,20.9 µM (active),,,20.9 µM (active),,,,,,
